# From PubChem BioAssay (Tox21)
# Inconclusive results are not listed. Values without a mark were called inactive. The source made the active and inactive calls. The call rests on the fitted dose curve; in most records, active means well fitted cell-killing curve with a large enough effect in the repeat runs; inconclusive means weak or mixed curves, or effect the other way; inactive means flat fitted curve, though single readings scatter.
# Assay: qHTS assay to identify small molecule that activate the aryl hydrocarbon receptor (AhR) signaling pathway - cell viability counter screen (AID 743086); further: nearly all actives have a fitted effect of over 45% in size
# Conditions: HepG2-AhR-luc viability, CellTiter-Fluor, 24 h; series mostly up to 70.3 µM; viability change, negative = cytotoxic: at the top concentration
# Method in brief: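 Cytotoxicity counter screen: CellTiter-Fluor signal (30 min, 37 C) in 4000 HepG2 cells/well carrying the DRE-luciferase reporter, following 24 h compound exposure at 37 C.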
# On the % scale 0 is the no-effect control and ±100 the full control effect.
Compound,"viability change, negative = cytotoxic",Potency
COc1ccc(C(=O)/C(Br)=C\C(=O)O)cc1,-16.9%,–
COc1cc(-c2ccc(N=C=O)c(OC)c2)ccc1N=C=O,-5.53%,–
Cc1nc(-c2ccc3c(c2)CCN(CCC2CCC(NC(=O)/C=C/c4ccc(F)cc4)CC2)CC3)no1 (centres undefined),-1.51% [at 32.5 µM],–
NC(=O)NS(=O)(=O)c1ccc(N)cc1,-2.73%,–
CCC1OCC(COc2ccc(Oc3ccccc3)cc2)O1 (centres undefined),-15.3%,–
OCCCCCCCCCCCCBr,-1.3% [at 95 µM],–
Oc1ccc2cc(SSc3ccc4cc(O)ccc4c3)ccc2c1,–,inactive
O=[N+]([O-])c1ccccc1Nc1ccccc1,-5.86%,–
O=C(O)c1c(Cl)cccc1Cl,0.399%,–
O=C(OCC1CO1)C1CCCCC1C(=O)OCC1CO1 (centres undefined),-5.46%,–
CCC(Cl)C(Cl)C(Cl)CC(Cl)C(Cl)C(C)Cl (centres undefined),12.9%,–
CC(=O)SC[C@@H](Cc1ccccc1)C(=O)NCC(=O)OCc1ccccc1,-4.2% [at 32.5 µM],–
Cc1cc(C2CCCCC2)n(O)c(=O)c1,-0.681% [at 32.5 µM],–
O=C(Nc1ccc(Oc2ccc(Cl)cc2)c(Cl)c1)c1cc(I)cc(I)c1O,-9.59%,–
